This note sets out measurements from ChEMBL document CHEMBL4513216, “Probing the Open Global Health Chemical Diversity Library for Multistage-Active Starting Points for Next-Generation Antimalarials” (ACS Infect Dis, 2020).

About 8,600 (12%) of roughly 69,000 compounds showed an effect of 50% or more. For the sample, strong results were picked, then their nearest neighbours and some compounds at random.

The test system of this test is Plasmodium berghei. Briefly: Screen against P. berghei liver stage (PbLuc), transformed with Luciferase, at 10uM. The format is functional, HepG2. Conditions: tested at 10 uM.
Consider `CCOc1cccc(C(=O)N2CCC3(CC2)[C@H](O)C[C@@H]3OC)c1`, for which the INHIBITION is given as -55.1%. As to `COc1ccc(-n2nnnc2C2(NCc3ccco3)CCCCC2)cc1`, the INHIBITION stood at 24.2%.

As for `Cc1nn(C)c(C)c1-c1cnc(CC2CCNC2)cn1` (stereo unspecified), the INHIBITION is reported as -22.3%. The result for `Cc1cnc(C(=O)N(C)[C@@H]2CCC[C@@H](Oc3ccccc3)[C@@H]2O)cn1` reads 17.1%; that for `CCn1cc(NC(=O)c2cc(C)nc(N3CCOCC3)n2)cn1`, 15.35%; that for `COCCCN1CCCN(C(C)c2nc(C3CC3)no2)CC1` (stereo unspecified), 54.9%.

For the molecule `CN(Cc1ccsc1)C(=O)c1cc2c([nH]c1=O)CCC2`, the INHIBITION stood at -9.6%. The result for `CCN(CC)C(=O)Cc1csc(C(C)C)n1` reads -4.4%; that for `O=C(c1n[nH]cc1Cl)N1CCOC(Cc2cccc(C(F)(F)F)c2)C1` (stereo unspecified), 75.9%. With `CC(C)n1nc2c(cc1=O)CN(Cc1nc3ccccc3o1)CC2`, the INHIBITION turned out to be 26.5%. For `CCc1cc(NC(=O)c2cccc(OCC(F)(F)F)n2)[nH]n1`, the INHIBITION was -20.8%.

As to `CCC(C)N(Cc1sccc1C)C(=O)c1cc(N)ccn1` (stereo unspecified), the INHIBITION is reported as 43.9%. The result for `COc1ccccc1-c1c[nH]c(C2CCCN2)n1` (stereo unspecified) reads -33.3%. The result for `COc1cc(C(=O)NC(C)(C)CN2CCN(C)CC2)c2ccccc2n1` reads 28.05%; that for `CC(=O)N1CCc2c(nc(N(C)C)nc2N(C)CCC2CCCCO2)C1` (stereo unspecified), -10.4%. For `Fc1ccc(Nc2ccc(C3CCN(Cc4ncc[nH]4)CC3)nc2)nc1` the value was 56.9%; for `O=C(O)c1ccc(C2CCCN(C(=O)c3ccc[nH]3)C2)cc1` (stereo unspecified), 36.8%; for `CCOc1cc(Cl)ccc1CNC(=O)c1ccc(=O)n(C)c1`, 39.3%. Regarding `O=C(NC1CC1)c1cc(Sc2ncccn2)ccn1`, the INHIBITION is recorded as -17.1%. The result for `COc1cc(NC2CCCN(c3ncccn3)C2)cc(OC)c1` (stereo unspecified) reads 23.1%.

As for `Cc1nn(C)c(Cl)c1C1CCCN1C(=O)c1ccc(N(C)C)nn1` (stereo unspecified), the INHIBITION came out at 53.8%. The result for `O=C(NCC(=O)N1CCCC(c2ccccc2)CC1)c1ccoc1` (stereo unspecified) reads 23.4%.

Take `CC(C)c1nc(C2CCCN2CC(=O)Nc2nncs2)no1` (stereo unspecified): the INHIBITION worked out at 10.2%. As to `CNC(=O)[C@H]1C[C@@H]2CN(S(=O)(=O)c3ccc(C)c(F)c3)C[C@@H]2N1C`, the INHIBITION is reported as 0.542%.

For `Cc1n[nH]cc1CNCC(O)c1ccc(F)c(F)c1` (stereo unspecified), the INHIBITION is 1.24%.

`CCOc1ccc(Cl)c(C(=O)NCCC(=O)Nc2ccncc2)n1`: the INHIBITION was determined as -0.44%. Regarding `Cc1cc(CNCC2Cn3nnc(C)c3CO2)oc1C` (stereo unspecified), the INHIBITION amounted to 60%. The result for `O=C(NCCCc1ccccn1)c1cn(CCN2CCNCC2)nn1` reads -37.8%; that for `Cc1cnn(CC(C)NCc2nc(-c3cccnc3)no2)c1` (stereo unspecified), 15.1%; that for `COc1cccc(-n2nnc(C(=O)N3CCOC(C)C3)c2C)c1` (stereo unspecified), 14.05%. For `Cc1ccccc1CNC(=O)c1ccccc1-n1cnc(CN)c1` the value was 33.7%; for `Cc1ccc(CN2CCc3onc(COc4cccnc4)c3C2)s1`, 27.6%; for `CCCc1cc(C(=O)N[C@@H]2CCC[C@@H](N3CCCC3)[C@@H]2O)no1`, 13.7%. For `CCO[C@H]1CN(C)C[C@@H]1NC(=O)c1cc(C)nc2c(C)c(C)ccc12` the value was 35%; for `CCOCCCNC(=O)c1cc(OC)c2ccoc2c1`, 6.11%.

With `O=c1[nH]c2cn(-c3ccc(Br)cc3)c(=O)n2[nH]1`, the INHIBITION is 31.6%.

With `CC(Nc1cccc(CN2CCOC2=O)c1)C(=O)Nc1cccc(F)c1` (stereo unspecified), the INHIBITION turned out to be 28.15%. For `COc1cc(C)sc1C(=O)N1CC(c2cccnc2)C1` the value was 56.8%. For `Cc1nc(C)n(CC2CN(Cc3ccccc3OC(C)C)CCO2)n1` (stereo unspecified) the value was 26.5%; for `CC(CO)NS(=O)(=O)c1cccc(C(C)C)c1` (stereo unspecified), 26.6%. The result for `CCCc1[nH]n(C)c(=N)c1-c1ccc2c(c1)OCO2` reads 27.6%.

`CN1CCN(C(=O)c2cc[nH]c(=O)c2)Cc2ccccc21`: the INHIBITION is given as 20%. The result for `O=c1[nH]nc(-c2cccs2)c2sc(N3CCOCC3)nc12` reads -29.5%; that for `C[C@@H]1C[C@H](C(F)(F)F)n2nc(C3CCN(C(=O)C(C)(C)C)CC3)cc2N1`, 8.72%; that for `O=C(c1ccco1)N1CC[C@@H]2O[C@@H](COCCN3CCCC3)CC[C@@H]21`, 83.5%.

Regarding `O=S(=O)(Cc1cccc(F)c1)Nc1cc(Cl)ccn1`, the INHIBITION is given as 11.9%. The result for `CN1Cc2ccccc2CC2(CCN(Cc3nccn3C)CC2)C1=O` reads 34.5%; that for `CCN(CC)Cc1ccc(C(=O)N2CCN(CC(C)O)CC2)o1` (stereo unspecified), 21.5%; that for `CC(C)c1nnsc1CN1CCc2[nH]nc(-c3ccc(Cl)cc3)c2C1`, 50.1%. For `COc1nc2c(cc1C(=O)NC(C)Cc1cnccn1)CCC2` (stereo unspecified) the value was -40.5%.

On to `Cc1cc(N2CCC(NCCOc3ccccc3)CC2)nc(C)n1`, for which the INHIBITION came out at 9.72%. The result for `CN(Cc1cccnc1)C1CCCN(Cc2noc(C3CC3)n2)C1` (stereo unspecified) reads 57.45%; that for `CCC(C)CS(=O)(=O)NC(=O)C1CCC1` (stereo unspecified), 62.3%. For `COCC1c2c(cnn2CC2CC2)CCN1Cc1ccsc1` (stereo unspecified) the value was -37.9%; for `Cc1cccc(CN2C[C@@H]3OCCN(S(=O)(=O)N(C)C)[C@@H]3C2)n1`, 54.1%; for `Fc1cccc(N2CCOC3(CCCN(c4nncs4)C3)C2)c1` (stereo unspecified), -22.5%.
